Source: PubChem BioAssay
PDI inh: inhibitors of human PDI, primary screen, biochemical, turbidity, single point, plate reader | actives 0.052% (n = 350,000) | inhibition, % at 10 µM | Protein disulfide-isomerase (Homo sapiens), P07237 | AID 588391, 2011 | PDI insulin aggregation turbidity, A650, 90 min;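 active = mean inhibition across replicates of 30% or more, whatever share of single replicates reach that level; inconclusive = mean inhibition below 30% while every single replicate reaches 30%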
DENV2 CPE rescue: inhibitors of DENV2 cytopathic effect, primary screen, cell-based, plate reader, single concentration; DENV2-infected cells, cytopathic effect rescue; CPE inhibition, % at 9.99 µM; actives 1.7% (n = 350,000); AID 651640, 2012; in the data active = CPE inhibition above about 20%, passing the limit was not always enough; inconclusive = no clear call, values can overlap the other calls; tested in BHK-21 cells
ERp5 inh: inhibitors of ERp5-driven insulin aggregation, primary screen, biochemical, turbidity, absorbance 650 nm, single point | 90 min | Protein disulfide-isomerase A6 (Homo sapiens), Q15084 | actives 0.05% (n = 350,000) | inhibition, % at 9.99 µM;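 active = mean replicate inhibition above about 25%, with every replicate also reaching it, limit read from the data, passing the limit was not always enough; inconclusive = only one of those two criteria met; inactive = neither criterion met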
SIRT5 block: SIRT5 desuccinylase inhibitors, primary screen, biochemical, fluorescence imaging, single point, set 5; Purified SirT5, succinyl-peptide AMC, trypsin-coupled fluorescence; inhibition, % at 15 µM; actives 1.1% (n = 330,000); in the data active = inhibition above about 15%; inconclusive = no clear call, values can overlap the other calls
Target sequence (Q9NXA8 whole entry, looked up): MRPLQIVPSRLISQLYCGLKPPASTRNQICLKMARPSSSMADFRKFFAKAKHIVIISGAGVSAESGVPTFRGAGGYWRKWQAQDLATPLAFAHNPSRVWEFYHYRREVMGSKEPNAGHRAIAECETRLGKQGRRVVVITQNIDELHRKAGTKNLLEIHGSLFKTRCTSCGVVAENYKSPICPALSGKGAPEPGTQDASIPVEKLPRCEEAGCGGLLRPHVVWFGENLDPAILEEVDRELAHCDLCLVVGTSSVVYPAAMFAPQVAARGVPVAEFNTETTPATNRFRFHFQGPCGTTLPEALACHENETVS
Rtt109 Vps75: inhibitors of C. albicans Rtt109/Vps75 HAT, primary screen, biochemical, ThioGlo CoA-SH fluorescence, plate reader. inhibition, % at 34.9 µM. Histone acetyltransferase RTT109 (Candida albicans (strain SC5314 / ATCC MYA-2876)), …. actives 0.16% (n = 330,000). purified Rtt109/Vps75, 4 h;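 active = inhibition of at least 50% in every replicate; inconclusive = best replicate reaches 50% inhibition but some replicates fall short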
Target sequence (Q5AAJ8 whole entry, looked up): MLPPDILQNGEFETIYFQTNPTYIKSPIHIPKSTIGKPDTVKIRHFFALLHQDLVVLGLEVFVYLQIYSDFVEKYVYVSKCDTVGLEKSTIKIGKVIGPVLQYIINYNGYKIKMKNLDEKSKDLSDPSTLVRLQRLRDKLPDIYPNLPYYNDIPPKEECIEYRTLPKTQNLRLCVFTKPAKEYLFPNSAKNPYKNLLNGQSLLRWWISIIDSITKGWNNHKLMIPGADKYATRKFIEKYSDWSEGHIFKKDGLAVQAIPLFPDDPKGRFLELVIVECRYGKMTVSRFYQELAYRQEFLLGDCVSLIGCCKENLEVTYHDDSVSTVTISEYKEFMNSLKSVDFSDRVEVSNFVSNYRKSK
Numbers stand for hits; 0 = inactive; ? = inconclusive; - = no result given; + = active, no number; ! = not confirmed by another sample. An excerpt weighted towards active compounds, which were near 2.3% of everything screened.

SMILES | PDI inh | DENV2 CPE rescue | ERp5 inh | SIRT5 block | Rtt109 Vps75
O=C(C[C@H]1CC[C@H](NS(=O)(=O)c2ccc(F)cc2)[C@H](CO)O1)NCc1ccncn1 | - | 23 | 0 | 0 | -
CCCCCCCCN1[C@@H](CC(=O)O)c2cc(C(F)(F)F)ccc2S1(=O)=O | 0 | 0 | 0 | 40.1 | 0
CC(=O)N(C)C[C@@H]1Oc2cc(-c3ccncc3)ccc2S(=O)(=O)N([C@H](C)CO)C[C@@H]1C | - | 29 | 0 | 0 | -
C[C@@H]1CN([C@@H](C)CO)C(=O)c2cc(NC(=O)c3ccccc3)ccc2O[C@@H](C)CCCCO[C@H]1CN(C)C(=O)Nc1cccc2ccccc12 | - | 0 | 0 | 0 | -
C[C@@H]1CCCCO[C@@H](CN(C)S(=O)(=O)c2ccc(F)cc2)[C@@H](C)CN([C@H](C)CO)C(=O)c2cc(NC(=O)Nc3ccc4c(c3)OCO4)ccc2O1 | - | 0 | 0 | 0 | -
CC(C)CC#Cc1ccc2c(c1)O[C@H](CN(C)Cc1ccccc1F)[C@H](C)CN([C@@H](C)CO)S2(=O)=O | - | 0 | 0 | ? | -
Cc1noc(C)c1S(=O)(=O)Nc1ccc2c(c1)CC(=O)N([C@H](C)CO)C[C@@H](C)[C@H](CN(C)Cc1ccccc1)O2 | - | 22 | 0 | - | -
O=C(C[C@@H]1CC[C@@H]2[C@H](COC[C@@H](O)CN2Cc2ccc3c(c2)OCO3)O1)N1CCOCC1 | - | 0 | 0 | 27 | -
CCC(=O)N(C)C[C@@H]1Oc2ncc(-c3ccc(C)cc3)cc2C(=O)N([C@H](C)CO)C[C@@H]1C | - | 0 | 0 | 0 | -
COc1cc(SC)ccc1C(=O)Nc1cccc(S(=O)(=O)NC2=NCCC2)c1 | 0 | ? | 0 | 15 | 0
CO[C@H]1CN(C)C(=O)c2cc(NC(=O)Nc3cccc(Cl)c3)ccc2OC[C@@H](C)NC[C@H]1C | - | ? | 0 | 0 | -
CCCNC(=O)Nc1ccc2c(c1)OC[C@H](C)N(S(C)(=O)=O)C[C@H](C)[C@@H](OC)CN(C)C2=O | - | 0 | 0 | - | -
COc1ccc(CN2C[C@@H](O)COC[C@H]3O[C@H](CC(=O)N4CCc5ccccc5C4)CC[C@@H]32)cc1 | - | 0 | 0 | 0 | -
CCOC(=O)c1c(-c2ccc(OC)cc2)csc1NC(=O)CCN1CCOCC1 | 0 | 0 | 0 | 0 | 0
Cc1ccc(C(C)C)c(OCCNC(=O)c2ccccc2O)c1 | 0 | 45 | 0 | 0 | 0
O=C(C[C@@H]1CC[C@H]2[C@@H](COC[C@@H](O)CN2C(=O)c2cc(Cl)cc(Cl)c2)O1)N1CCc2ccccc2C1 | - | 0 | 0 | 0 | -
CC(C)c1nc(SCC(=O)Nc2ccc(N3CCOCC3)cc2)c2ccccc2n1 | 0 | - | - | - | +
O=S(=O)(c1ccc(F)cc1)N1CC[C@H]2[C@H](CO)Nc3ccc(-c4ccccc4F)cc3[C@H]21 | - | 43 | 0 | 0 | -
CCNC(=O)C[C@@H]1CC[C@@H](NS(=O)(=O)c2ccc(C)cc2)[C@H](CO)O1 | - | 0 | 0 | 0 | -
O=C(Cc1cccnc1)N[C@@H]1CC[C@@H](CCn2cc(-c3ccccc3F)nn2)O[C@H]1CO | - | 0 | 0 | 0 | -
COCC#Cc1ccc([C@@H]2[C@H]3CN(C(=O)Nc4cc(F)ccc4F)CCCCN3[C@H]2CO)cc1 | - | 0 | 0 | 0 | -
CO[C@@H]1CN(C)C(=O)c2ccc(NC(=O)CC(F)(F)F)cc2OC[C@@H](C)N(C(=O)C2CCOCC2)C[C@@H]1C | - | 24 | 0 | - | -
O=C(CCN1CCCCC1)NCC[C@@H]1CC[C@H](NS(=O)(=O)c2cccc(F)c2)[C@H](CO)O1 | - | - | 0 | 0 | -
CN(CC(=O)Nc1ccc(F)cc1)C(=O)COC(=O)c1nc(Cl)ccc1Cl | 0 | 73 | 0 | 0 | -
COCC(=O)Nc1ccc2c(c1)[C@H]1C[C@@H](CC(=O)NCCN3CCCCC3)O[C@H](CO)[C@H]1O2 | - | 0 | 0 | 0 | -
SMILES | PDI inh | DENV2 CPE rescue | ERp5 inh | SIRT5 block | Rtt109 Vps75
COc1ccc(S(=O)(=O)N[C@H]2CC[C@H](CCNC(=O)c3ccccc3F)O[C@H]2CO)cc1 | - | 0 | 0 | 0 | -
Cc1ccc(S(=O)(=O)Nc2ccc3c(c2)C(=O)N([C@H](C)CO)C[C@@H](C)[C@@H](CN(C)S(=O)(=O)c2ccc(Cl)cc2)OCCCC[C@@H](C)O3)cc1 | - | 0 | - | - | -
CCc1nc2ccc(C(=O)N3CCCC(C(N)=O)C3)cn2c1N(C=O)CC (configuration not stated) | 0 | 27 | 0 | 0 | -
COc1ccc(NC(=O)c2cc3ccccc3cc2O)cc1 | 0 | 46 | 0 | 0 | 0
COc1ccc(S(=O)(=O)N2CCCCN3[C@H](C2)[C@@H](c2ccc(C#CC(C)C)cc2)[C@@H]3CO)cc1 | - | 0 | 0 | 16 | -
O=C(Nc1ccc(CN2CCOCC2)cc1)c1cc(Br)ccc1Cl | 0 | 0 | 0 | 0 | 0
COc1ccc(S(=O)(=O)Nc2ccc3c(c2)C(=O)N([C@@H](C)CO)C[C@H](C)[C@H](CN(C)S(=O)(=O)c2ccc(Cl)cc2)OCCCC[C@H](C)O3)cc1 | - | 25 | 0 | 0 | -
Cc1cc(C(=O)Nc2cccc3c2O[C@@H](CN(C)C(=O)NC2CCCCC2)[C@H](C)CN([C@H](C)CO)C3=O)n(C)n1 | - | 0 | 0 | 0 | -
Cc1ccc(S(=O)(=O)N(C)C[C@H]2OCCCC[C@H](C)Oc3ccc(NS(=O)(=O)c4ccc(Cl)cc4)cc3C(=O)N([C@H](C)CO)C[C@H]2C)cc1 | - | 0 | 0 | 26 | -
CCOC(=O)C(NC(C)=O)(Nc1ccc(S(=O)(=O)Nc2nccs2)cc1)C(F)(F)F (configuration not stated) | 0 | - | - | - | 0
Cc1ccc2c(c1)c1c3n2CCN(C(=O)CN2CCN(C)CC2)C3CCC1 (configuration not stated) | 0 | - | - | - | 0
COc1ccccc1S(=O)(=O)N(C)C[C@@H]1Oc2cc(C#CCC3CCCC3)ccc2S(=O)(=O)N([C@@H](C)CO)C[C@@H]1C | - | 0 | 0 | 17 | -
O=C(Cc1ccccn1)N1CC2(C1)[C@H](c1ccccc1)[C@@H](CO)N2C(=O)c1ccncc1 | - | 45 | 0 | 0 | -
C[C@H]1CN([C@@H](C)CO)C(=O)c2cccc(NC(=O)C3CC3)c2O[C@@H]1CN(C)C(=O)NC1CCCCC1 | - | 54 | 0 | 0 | -
CCN(CCCNC(=O)C1CCC(=O)N1Cc1ccc(C)cc1)c1cccc(C)c1 (configuration not stated) | 0 | - | 0 | 17 | 0
O=C(CC1NCCN(Cc2ccccc2)C1=O)Nc1ccccc1 (configuration not stated) | 0 | 72 | 0 | - | 0
